This is an account of results in the supplement of paper PMC4894684.

Each structure is given as a SMILES string. Structures can show the parent of a compound that is named as a salt. ± gives the standard deviation of the averaged measurements.

In the experiment the test system is Toxoplasma gondii RH (in HFF). Nature of the experiment: parasite growth relative to the screen mean (all compounds = 100%); higher = less inhibition of parasite growth. Particulars: 5 µM; 72 h; oxygen 21 %. In outline: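 Confluent human foreskin fibroblasts in 96-well plates received library compounds by pin transfer at 5 µM final, taken from 10 mM DMSO stocks. Within 2 h the cells were infected with RH β-Gal–GFP Toxoplasma at MOI 1:5 and cultured 72 h at 21% O2. A CPRG β-Gal assay read against in-plate standard curves gave parasite number, and growth is stated relative to the screen mean, where all compounds = 100%, averaged across two screens.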
For the compound `Cn1cccc1/C=C1\C(=O)NC(=O)c2ccccc21`, the parasite growth stood at 121 ± 6.4%.
With `C/C=C1\C(=O)C[C@H]2[C@@H]3CCC4=CC(=O)CC[C@]4(C)[C@H]3CC[C@]12C` [Guggulsterone] the figure was 90.6 ± 26%; with `O=C1CC2(CCCC2)CC(=O)N1CCCCN1CCN(c2ncccn2)CC1` [Buspirone hydrochloride], 171 ± 21%; with `Nc1ncnc2n[nH]c(Nc3ccc(F)cc3)c12`, 94.4 ± 26%.
The compound `CC[C@@H]1C(=O)OC[C@@H]1Cc1cncn1C` [Pilocarpine hydrochloride] had a parasite growth of 76.5 ± 19%.
The compound `CC1=C(/C=C/C(C)=C/C=C/C(C)=C/C(=O)O)C(C)(C)CCC1` [Retinoic acid] had a parasite growth of 85 ± 12%.
`c1ccc(COCCCc2c[nH]cn2)cc1` [Proxyfan Oxalate] displayed a parasite growth of 112 ± 18%.
With `CC1CCN=C(N)S1` (stereo not given) [AMT hydrochloride] the figure was 70.6 ± 8.5%; with `COc1ccc(Cl)cc1C(=O)NCCc1ccc(S(=O)(=O)NC(=O)NC2CCCCC2)cc1` [Glibenclamide], 96.4 ± 24%.
In the case of `CN1C(=O)C(Cc2c[nH]c3ccccc23)NC1=S` (stereo not given) [Necrostatin-1], the parasite growth was 186 ± 6.6%.
With `C[C@@H](NCc1cc(Br)cc2[nH]c(=O)c(=O)[nH]c12)P(=O)(O)O` the figure was 109 ± 3.7%; with `CN1CCN(C2=Nc3cc(Cl)ccc3Nc3ccccc32)CC1` [Clozapine], 178 ± 40%; with `Cn1cc(C2=C(c3cn(CCCSC(=N)N)c4ccccc34)C(=O)NC2=O)c2ccccc21` [Ro 31-8220 mesylate], under 0%.
Turning to `O=C(O)/C=C/c1ccc(Cn2ccnc2)cc1` [Ozagrel hydrochloride], the parasite growth came out at 119 ± 3.2%.
`CC#CCOC(=O)C1=CCCN(C)C1` [Arecaidine but-2-ynyl ester tosylate] showed a parasite growth of 144 ± 12%.
